HCV inhibitor: HCV inhibition; Huh7.5.1 HCVcc-Cre infection, luciferase reporter, 44 h; Potency, µM (doses to about 41.8 µM), inactives show at the highest dose activity change, negative = inhibition, actives largely listed as inhibitors; actives 3.4% (n = 340,000); further: potency means the concentration at half of the fitted maximal effect; on the % scale 0 is the no-effect control and ±100 the full control effect
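Seed cells (1,000/well) for 4 h; treat with compound and infect with HCVcc-Cre, moi about 0.5. Incubate 44 h, then detect luciferase activity.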
Pf growth 96h: P. falciparum growth inhibition at 96 hour, primary screen for plastid delayed-death inhibitors; AID 504834; P. falciparum luciferase reporter growth, 96 h; actives 6.9% (n = 320,000); Potency, µM (highest dose often 28.7 µM), without a hit: top-dose activity change, negative = inhibition, usual class: inhibitors; further: potency means the concentration at half of the fitted maximal effect; on the % scale 0 is the no-effect control and ±100 the full control effect
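Erythrocytes infected with luciferase-expressing P. falciparum were dispensed at 2% hematocrit and 0.05% parasitemia (final), then incubated with compounds 96 hours at 37 C in 5% CO2. Luminescence after detection reagent addition reported growth.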
HCMV inh: inhibitors of human cytomegalovirus. HFF cells, HCMV-luciferase reporter, 72 h; hits give low values. actives 4.5% (n = 410,000). activity change, negative = inhibition, % at 57.5 µM. AID 1259415; in the data active means activity change below about -60%; inconclusive means no clear call, values can overlap the other calls; inactive means above about -39%; further: on the % scale 0 is the no-effect control and ±100 the full control effect
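Screen run at 2 compound doses on HFFs infected with reporter HCMV, MOI 1 PFU/cell. Luciferase activity from cell lysates at 72 h post infection gave inhibition relative to buffer-only and Salinomycin wells.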
SARS PLpro yeast: blocks SARS-CoV papain-like protease in a yeast assay; S. cerevisiae expressing SARS-CoV PLpro, growth rescue; Potency, µM (doses to about 32.9 µM), inactives show at the top dose activity, positive = growth rescue, most hits filed as activators; actives 0.19% (n = 330,000); calls by dose curve; further: potency means the concentration at half of the fitted maximal effect; 0% is about no effect; nearly all actives have a fitted effect of over 55% in size
Sm TGR block: S. mansoni TGR enzyme inhibition; Q962Y6; purified TGR, DTNB reduction, TNB absorbance 405 nm; Potency, µM (highest dose often 114 µM), without a hit: top-dose activity change, negative = inhibition, most hits filed as inhibitors; actives 3% (n = 360,000); AID 485364; further: potency means the concentration at half of the fitted maximal effect; on the % scale 0 is the no-effect control and ±100 the full control effect; nearly all actives have a fitted effect of over 60% in size
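TGR 20 nM + NADPH 100 uM (dispensed conc.), cpd preinc 15 min RT; start with NADPH (500 uM addition) then DTNB (15 mM addition). Kinetic TNB absorbance, 405 nm filter. Four-parameter Hill fit across titration.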
Pf growth 48h: inhibits P. falciparum growth in the first generation, 48 h. P. falciparum luciferase growth in erythrocytes, 48 h. Potency, µM (titrated, usually from 28.7 µM), for inactives: at the highest dose activity change, negative = inhibition, usual class: inhibitors. actives 5.9% (n = 310,000). AID 504832; further: potency means the concentration at half of the fitted maximal effect; on the % scale 0 is the no-effect control and ±100 the full control effect
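Luminescence readout; reporter = integrated firefly luciferase in P. falciparum. RBC culture at 2% hematocrit, 0.1% parasitemia final, 37 C/5% CO2; decreased signal taken as growth inhibition.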
An asterisk follows results filed as active; u = inconclusive; x = no result shown; [ ] = another dose, or the depositor's remark. In the library only some 15% were active in any assay of this set; here they are far more common. Unless noted, the call rests on the fitted dose curve; in most records, active means well fitted curve in the direction sought with a large enough effect; inconclusive means small, poorly fitted or top-dose-only effect, or another doubt; inactive means no such curve, though single readings can be large; an effect the other way counts as inactive or inconclusive.

SMILES	HCV inhibitor	Pf growth 96h	HCMV inh	SARS PLpro yeast	Sm TGR block	Pf growth 48h
Cc1ccccc1NC(=O)C1CCCN(c2ncnc3onc(-c4ccc(F)cc4)c23)C1 (stereo unspecified)	19%	20%	14	x	-5%	9.3µM*
CCOC(=O)c1c(C)[nH]c(C)c1C(=O)COC(=O)/C=C/c1ccco1	-1%	-6%	70	-8%	32µM*	u
Cc1nc(NCc2ccc3c(c2)OCO3)c2nnn(Cc3ccccc3)c2n1	15%	12µM*	-31	3%	5%	3%
CC(C)C[C@@H](CN1CCC[C@@H]1CN1C(=S)NC[C@@H]1Cc1ccc(O)cc1)N1C[C@H](Cc2ccc(O)cc2)N(CC2CCCCCC2)C1=S	x	x	-100*	x	x	x
Cc1ccc(-n2c(O)c(/C=N/Nc3ccc(S(=O)(=O)N4CCOCC4)cc3[N+](=O)[O-])c3ccccc3c2=O)c(C)c1	11µM*	2.9µM*	-98*	-9%	-4%	10µM*
COC1=CC(C)C2CC3OC(=O)CC4C(C)=C(OC)C(=O)C(C2(C)C1=O)C34C (stereo unspecified)	x	x	18	x	x	x
C[C@H](NC(=O)c1nc[nH]c1C(=O)N[C@@H](Cc1ccccc1)C(=O)OC(C)(C)C)C(=O)OC(C)(C)C	11µM*	u	34	-2%	9%	7.4µM*
CCCn1cc(S(=O)(=O)c2cccc(Cl)c2)c(=O)c2cc(F)c(N3CCCC3)cc21	x	x	-34	x	4%	x
Cc1nc2ccccn2c1C(=O)CSc1ccccc1	-16%	u	-20	-3%	2%	34%
CCOc1ccc(NC(=O)CSc2nnc(-c3ccccc3Cl)n2Cc2ccco2)cc1	u	0.033µM*	2	-1%	-25%	u
COc1ccc(C(CC(=O)O)NC(=O)c2ccco2)cc1 (stereo unspecified)	-5%	x	-1	9%	33%	7%
Cc1nn(Cc2ccc(Cl)cc2)c(C)c1NC(=O)c1cc(-c2ccco2)on1	u	15%	-12	5%	u	u
Cc1ccc2oc(=O)c(/C=C(\O)c3sc(C)nc3C)nc2c1	11%	10µM*	-35	9%	-9%	u
Cc1ccc(C)n1-c1c(C(=O)NN)cnn1-c1ccccc1	5%	u	3	2%	-5%	10µM*
O=S(=O)(NCC(c1ccc2c(c1)OCO2)N1CCOCC1)c1ccc(Cl)cc1 (stereo unspecified)	21%	3%	-27	-1%	-9%	-18%
O=C(CNc1cccc(S(=O)(=O)N2CCOCC2)c1)Nc1ccc(C(F)(F)F)cc1	u	7.4µM*	-11	5%	7%	6.6µM*
COc1ccc2nc3sc(C(=O)N4CCN(c5ccc(F)cc5)CC4)cc3cc2c1	x	x	-2	x	6%	x
O=C(Nc1ccccc1-c1nc2ccccc2[nH]1)c1sc2ccccc2c1Cl	2%	3%	x	-16%	-4%	20%
O=C1C(=O)c2ccccc2-c2ccccc21	2.8µM*	u	-101*	-54%	u	x
Cc1cc(C)c2oc(-c3cccc(NC(=O)c4ccc(-c5cccc([N+](=O)[O-])c5)o4)c3)nc2c1	x	x	-4	x	-9%	x
CC1Cc2cc(S(=O)(=O)N3CCCCC3C)ccc2N1C(=O)C1CCC1 (stereo unspecified)	u	10µM*	8	-3%	-6%	u
Fc1ccc(-c2cc3nc4c(c(N5CCOCC5)n3n2)CCCC4)cc1	u	-7%	-20	-15%	0%	10µM*
O=C(NCCCN1CCN(c2ccccc2F)CC1)c1cc2c(Cl)nc3ccccc3c2s1	x	x	-6	x	3%	x
Cc1ccc(Nc2ncnc3c2cnn3-c2ccccc2)c(C)c1	x	x	7	x	1%	x
COc1cccc(C2CC(c3ccccc3OC)n3ncnc3N2)c1 (stereo unspecified)	4%	22%	-7	22%	7%	x
SMILES	HCV inhibitor	Pf growth 96h	HCMV inh	SARS PLpro yeast	Sm TGR block	Pf growth 48h
CCOc1ccc(NC(=O)CN(C)C(=O)CCc2ccccc2Cl)cc1OCC	-20%	30%	-80*	-7%	u	0%
CC(Oc1cccc(Cl)c1)C(=O)Nc1nc(-c2ccccn2)cs1 (stereo unspecified)	6.3µM*	2.6µM*	-72*	-4%	-16%	2.6µM*
CCCn1c(SCC(=O)N2CCN(C(C)=O)CC2)nc2sc3c(c2c1=O)CCC3	1%	13µM*	u	4%	4%	u
CCOC(=O)Cc1csc(NC(=O)c2cccc(OC)c2)n1	-27%	13%	-30	-3%	13%	10%
Cc1ccccc1CC1(CO)CCCN(C(=O)CCC(=O)c2ccccc2)C1 (stereo unspecified)	15%	1%	-10	5%	8%	11%
CCOC(=O)Cc1csc(/N=C/c2c(O)n(-c3ccccc3C(F)(F)F)c(=O)c3ccccc23)n1	u	-9%	-4	1%	-5%	u
O=C(O)/C=C/C(=O)Nc1cccc2c1-c1ccccc1C2=O	13%	x	-11	x	x	x
COC(=O)C1=CN(c2ccc(OC)cc2OC)C(N)=C(C#N)C1c1cccc([N+](=O)[O-])c1 (stereo unspecified)	x	x	-22	x	x	x
O=C(NCCCO)C(=O)Nc1cc2c3c(c1)CCN3C(=O)CC2	7%	81%	0	9%	-6%	23%
Cc1ccc(S(=O)(=O)N(CC(=O)N2CCN(c3ccc(F)cc3)CC2)C2CCCCC2)cc1	-26%	11%	-17	-10%	5%	u
O=C(NC1CC1)c1cc(-c2ccco2)nc2ccccc12	-3%	34%	x	2%	10µM*	1%
Cc1cc(CSc2nc(C)cc(=O)[nH]2)c2ncccc2c1	u	0%	-30	1%	4%	48%
N=c1c2c(n(Cc3ccc(Cl)c(Cl)c3)c3c1CCC3)CCCC2	u	10%	-86*	-11%	5%	0.15µM*
COc1ccc(Br)cc1C1N2CC3(C)CN1CC(C)(C2)C3=O (stereo unspecified)	13%	57%	27	8%	-2%	30%
Cc1cnc(NC(=O)c2c(O)c3cccc4c3n(c2=O)CCC4)s1	x	22%	x	1%	2%	31%
CCOCC(=O)Nc1nc(-c2ccccc2)c(CC)s1	u	x	21	-2%	-15%	12%
CCN(C(=O)c1cc2c(=O)oc3ccccc3c2s1)c1ccc(C)c(C)c1	x	x	-6	x	-5%	x
CC(=O)Nc1cccc(NC(=S)Nc2cccc3ccccc23)c1	-12%	45%	71	-6%	u	19%
COc1ccc(-c2nnn(Cc3ccccc3F)n2)cc1	11µM*	7%	71	-22%	-11%	336%
Cc1ccc(NC(=O)CSc2ncc3ccccn23)cc1C	-23%	91%	-25	0%	-1%	25%

Screening data from PubChem BioAssay.
